# This is part of a sample that, as a whole, favours compounds with a hit. Of some 83,000 tested, about 20% had one in any assay.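 Compound tested at a single concentration for 48 hours in 96-well plates; a percent growth value below 10 was scored as active.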 Values without a mark were called inactive. Calls of active or inactive are those of the source.
# Experiments:
# Experiment in all cases: NCI-60 one-dose screen, 48 h (100 = growth as untreated, 0 = no growth, -100 = all killed)
# Details in all cases: 10 µM unless noted
# HCT-15 colon = tested on: HCT-15 colon
# HT29 colon = tested on: HT29 colon
# SNB-75 CNS = tested on: SNB-75 CNS
# SNB-19 CNS = tested on: SNB-19 CNS
# U251 CNS = tested on: U251 CNS
# PC-3 prostate = tested on: PC-3 prostate
# SK-MEL-5 melanoma = tested on: SK-MEL-5 melanoma
# UACC-62 melanoma = tested on: UACC-62 melanoma
# LOX IMVI melanoma = tested on: LOX IMVI melanoma
# SK-MEL-28 melanoma = tested on: SK-MEL-28 melanoma
Structure (SMILES),growth (HCT-15 colon),growth (HT29 colon),growth (SNB-75 CNS),growth (SNB-19 CNS),growth (U251 CNS),growth (PC-3 prostate),growth (SK-MEL-5 melanoma),growth (UACC-62 melanoma),growth (LOX IMVI melanoma),growth (SK-MEL-28 melanoma)
COC1=CC(c2ccc[nH]2)=N/C1=C\c1[nH]c(C)c(CC(=O)NCc2ccccc2)c1C,-26% (active),15.1%,58.3%,-1.25% (active),18.7%,12%,-64% (active),-30.5% (active),-76.1% (active),22.1%
O=C(NCCNc1nccc(Nc2ccc(S(=O)(=O)Nc3ccccn3)cc2)n1)c1cccc([N+](=O)[O-])c1,105%,90.6%,93.5%,112%,97.6%,94.2%,103%,100%,101%,–
Cn1cc(-c2nonc2-c2cn(C)c3ccccc23)c2ccccc21,30.2%,6.32% (active),2.13% (active),24.7%,18.8%,26.2%,26.2%,30.6%,48.5%,–
COc1cc2cc(NCc3cccc(Cl)c3)nc(C)c2cc1OC,48.2%,3.17% (active),65.9%,48.8%,31.1%,50.1%,43.4%,14.4%,0.852% (active),–
COc1ccc(CNc2c3ccccc3nc3ccccc23)cc1,22%,19.3%,61.8%,34%,36.5%,34%,62.2%,55.8%,20.9%,79.6%
Nc1c(C(=O)Nc2ccccc2C(F)(F)F)sc2nc3c(cc12)CCC3,97.3%,94.3%,97.4%,98.4%,93.9%,100%,98.6%,81%,110%,–
Oc1ccc(Cl)cc1/C=N\NC(=S)N/N=C/c1cc(Cl)ccc1O,23%,33.9%,77.7%,39.8%,25.9%,25.8%,-32.6% (active),3.04% (active),15.7%,58.4%
COc1ccc2c(c1)c(-c1nc(-c3c[nH]c4ccncc34)cs1)cn2C,-54.2% (active),-72.1% (active),-97.5% (active),-58.9% (active),-91.9% (active),-81.1% (active),-97.4% (active),-75.8% (active),-93.3% (active),–
N#Cc1ccc(O)c(C2=NCC(c3cccc(Oc4ccccc4)c3)O2)c1 (stereo not drawn),26.8%,13.8%,51.7%,22.3%,3.98% (active),31.4%,32.7%,-1.59% (active),23%,–
CCCCCCC12CCC(=O)N1CCc1cncn12 (stereo not drawn),102%,100%,116%,105%,100%,98.3%,99.1%,95.6%,102%,–
COc1ccc(-c2ccc(-c3ccc(C(=N)N)cc3)s2)cc1Cl,-70.3% (active),0.572% (active),100%,24%,-62.4% (active),-25% (active),87.7%,88.3%,-76.7% (active),102%
Nc1cc(C(=O)NC[C@H]2CN(c3ccc(N4CCC(C(=O)O)CC4)cc3)C(=O)O2)ccc1Cl,102%,104%,84.8%,98.7%,103%,101%,103%,95.8%,97%,109%
CC(O)(c1ccccc1)C(c1ccccc1)C1CCCCN1 (stereo not drawn),96.6%,99.3%,100%,99.5%,100%,105%,103%,95.8%,96.8%,109%
O=S(=O)(Nc1cc(Cl)ccc1Cl)c1ccc(-c2cnc(C3CC3)o2)cc1,26.2%,5.45% (active),-8.98% (active),31.7%,30.2%,38.3%,31.1%,33.2%,35.8%,63.2%
CC(=O)O[C@@H]1C[C@]2(C(C)C)O[C@@]1(C)[C@@H]1CCC(C)=C1[C@@H]2OC(=O)/C=C/c1ccccc1,87.2%,74.8%,89.1%,102%,91.2%,56.5%,90.7%,83.6%,83.3%,97.3%
CCCCCCCC[C@@H]1N[C@@H](C(=O)OC)Cc2c1[nH]c1ccccc21,94.2%,111%,81.6%,96.6%,91.5%,94.6%,97.3%,69.1%,93.1%,94.2%
NNc1nc(-c2cccnc2)nc2c1sc(=S)n2-c1ccccc1,96.3%,90.3%,87.4%,113%,90.6%,72.6%,98.4%,108%,86.7%,119%
COc1ccc(\C=N/N=C(N)/C(N)=N\N=C/c2ccc(OC)cc2)cc1,104%,102%,86.8%,112%,107%,101%,105%,104%,99.1%,125%
COc1cc2c(c(OC)c1OC)CCC(c1cccc(C(=O)Nc3ccc(C#N)cc3)c1)O2 (stereo not drawn),59.7%,69.3%,57.3%,58.7%,64.2%,14%,-12.7% (active),24.6%,39.5%,58.8%
CC1CCc2c(C(=O)Nc3ncc(Cc4cccc([N+](=O)[O-])c4)s3)csc2C1 (stereo not drawn),26.2%,14.9%,-14.6% (active),31.8%,26.9%,35.7%,21.1%,13.9%,20%,60.7%
CN1CCN(C(=O)c2ccc(NC(=O)c3cc4c(nn3)NCCN4Cc3cc(Cl)ccc3Cl)cc2)CC1,68%,63.2%,79.4%,92.2%,65.6%,71.1%,75.2%,92.5%,59.4%,89%
COc1ccc(OC)c(/C=N/Nc2ncnc3c2c(C)nn3C)c1,100%,88.3%,104%,98.3%,96.6%,99.6%,98%,93.5%,99.5%,98.8%
O=c1scc(-c2ccc(C(F)(F)F)cc2)s1,93.4%,89.4%,63.5%,91.8%,95.2%,87.8%,97%,84.1%,103%,102%
c1cc2c(ccc3[nH]c(-c4ccc5[nH]ncc5c4)c4c(c32)CCCC4)n1,61.6%,51.7%,62.1%,44.5%,36.8%,28.4%,61.7%,54.6%,61.5%,67.3%
Cn1c(I)c(C#CCO[Si](C)(C)C(C)(C)C)c(=O)[nH]c1=O,91%,113%,99.9%,104%,109%,96.5%,103%,101%,99.9%,30.7%
COC(=O)Nc1nc2ccc(S(=O)c3ccccc3)cc2[nH]1 (stereo not drawn),45.6%,16.9%,73.2%,74.9%,60.2%,67.4%,42.5%,52.4%,64.8%,72.8%
Cc1cn(-c2cc(NC(=O)c3cncc(C#Cc4cnc(N)c5ncccc45)c3)cc(C(F)(F)F)c2)cn1,59.6%,35.4%,89.4%,106%,85.7%,84.7%,18.3%,35.2%,21.5%,40.5%

# — PubChem BioAssay (NCI)
